NPR1 antag = blocks ANP-stimulated signaling of human Npr1 receptor. Potency, µM (highest dose often 46.3 µM), for the others: top-dose activity change, negative = inhibition, most hits filed as inhibitors. 76,000 tested, 1.6% active. P16066. HEK293 hNpr1 GloSensor cGMP, ANP-stimulated luminescence. AID 1347048; calls by dose curve; also: nearly all actives have a fitted effect of over 60% in size
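HEK293 cells stably expressing human Npr1 and cGMP GloSensor pGS-40F, loaded 2 h with 2% GloSensor reagent, given compound 30 min at room temperature. Luminescence read before and 20 min after 0.1 nM hNppA.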
GPT2 inh = GPT2 alanine aminotransferase inhibition | Q8TD30 | Recombinant GPT2, coupled pyruvate oxidase/HRP Amplex Red fluorescence | Potency, µM (series often up to 57.7 µM), for the others: at the highest dose activity change, negative = inhibition, most hits filed as inhibitors | 100,000 tested, 0.25% active | AID 1671188; also: nearly all actives have a fitted effect of over 60% in size
Target sequence (Q8TD30 whole entry, looked up): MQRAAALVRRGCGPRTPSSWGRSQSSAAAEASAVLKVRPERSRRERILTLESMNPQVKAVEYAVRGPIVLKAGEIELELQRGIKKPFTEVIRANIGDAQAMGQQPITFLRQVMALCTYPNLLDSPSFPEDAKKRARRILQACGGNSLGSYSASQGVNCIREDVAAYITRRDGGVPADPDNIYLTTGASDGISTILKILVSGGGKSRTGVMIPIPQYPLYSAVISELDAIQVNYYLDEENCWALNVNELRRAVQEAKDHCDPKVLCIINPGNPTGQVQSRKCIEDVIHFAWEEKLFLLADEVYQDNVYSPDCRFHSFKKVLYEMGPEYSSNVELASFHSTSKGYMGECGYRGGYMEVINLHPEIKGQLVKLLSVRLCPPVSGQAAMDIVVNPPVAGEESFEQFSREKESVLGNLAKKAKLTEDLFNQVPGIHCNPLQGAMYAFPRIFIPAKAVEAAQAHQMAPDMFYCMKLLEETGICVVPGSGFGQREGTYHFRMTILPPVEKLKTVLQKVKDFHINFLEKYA
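Recombinant GPT2 (10ng/uL) with 250uM a-KG and 2mM L-alanine, 30 min at room temperature, in HEPES pH 7.5 buffer. Pyruvate detected by pyruvate oxidase/HRP/Amplex Red fluorescence after 30 min in the dark; AOA (50uM) as positive control.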
3T3 cytotox = NIH 3T3 cell cytotoxicity | NIH 3T3 viability, CellTiter-Glo ATP luminescence, 48-72 h | Potency, µM (series often up to 96.7 µM), for the others: top-dose activity change, negative = cytotoxicity, most hits filed as inhibitors | 94,000 tested, 4.3% active; also: nearly all actives have a fitted effect of over 55% in size
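Cytotoxicity was measured by CellTiter-Glo ATP luminescence after 48 or 72 h compound exposure at 37 °C. Mouse NIH 3T3 fibroblasts were seeded at 400 cells/well and dosed by 23 nL pin transfer.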
HEK cytotox = cytotoxic compounds in HEK 293 cells; HEK 293 viability, ATP luminescence (CellTiter-Glo), 48-72 h; 94,000 tested, 6.6% active; Potency, µM (top dose mostly 115 µM), for inactives: at the highest dose activity change, negative = cytotoxicity, most hits filed as inhibitors; also: nearly all actives have a fitted effect of over 60% in size
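Viability of HEK 293 cells, plated at 250 cells/well, was judged by cellular ATP after compound treatment for 48 or 72 hr. Luminescence was imaged 10 min after CellTiter-Glo addition at room temperature.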
Luciferase inh = Photinus pyralis luciferase inhibition. P08659. purified P. pyralis luciferase, luminescence, biochemical. Potency, µM (highest dose often 115 µM), usual class: inhibitors. 76,000 tested, 2.5% active. AID 1347043; also: nearly all actives have a fitted effect of over 65% in size
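Inhibitors were tested against purified firefly luciferase in a biochemical, low-substrate format (both substrates at 10uM) and luminescence measured with a CCD imager.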
Active calls of the source: *; i = inactive; ? = inconclusive; . = not tested or not shown; ! = a repeat was not active; [ ] = remark or other dose. In the library only some 10% were active in any assay of this set; here they are far more common. Unless noted, calls follow the shape of the dose curve; as a rule, active = well fitted curve in the direction sought with a large enough effect; inconclusive = small, poorly fitted or top-dose-only effect, or another doubt; inactive = no such curve, though single readings can be large; an effect the other way counts as inactive or inconclusive. % is scaled to controls: 0 for no effect and ±100 for the full control effect; potency is read from the fitted curve at half-maximal effect.

SMILES	NPR1 antag	GPT2 inh	3T3 cytotox	HEK cytotox	Luciferase inh
Cc1nn(-c2ccc(C(C)C)cc2)c(C)c1[C@@H]1C=C[C@@H](NC(=S)NC2CCCCC2)C1	-14.1%	2.6%	?	?	10µM*
O=C(Cc1ccccc1)N1CCC2(CC1)CC(c1cccc(C(F)(F)F)c1)=NO2	.	.	?	44.7µM*	.
CNC(=O)[C@@H](C1CC1)N1CCC[C@H]1C(=O)NCc1ccccc1	0.0%[70.6 µM]	2.8%[88.5 µM]	2.1%[138 µM]	0.7%[172 µM]	i
O=C(Nc1ccc(F)cc1F)c1cc(-c2ccc[nH]2)n[nH]1	2.4%	i	-24.4%	?	14.1µM*
COc1ccc(-c2ccc(C(=O)NC3CC3)cc2)nn1	.	.	?	89.1µM*	.
Cc1ccc(NC(=O)N2CCCC(Cn3cnc4cccnc43)C2)c(C)c1 (stereo not given)	-1.0%	i	-11.7%	-7.3%	i
N#Cc1cccc(CN2CC(N3CC(C(=O)NCc4ccccc4)CC3=O)C2)c1 (stereo not given)	.	-11.0%	?	?	.
Cc1noc(C)c1-c1cc2cc(CNC(C)C)oc2c(NC2CCN(C)CC2)n1	-1.9%[70.6 µM]	0.1%[88.5 µM]	?	63.1µM*	i
COc1ccccc1C(=O)NCc1c[nH]c2ncccc12	3.9%[70.6 µM]	-5.0%[88.5 µM]	-31.8%[138 µM]	-3.8%[172 µM]	i
CC(=O)c1c(C)cccc1O[C@@H]1O[C@H](CO)[C@@H](O)[C@H](O)[C@H]1O	.	-6.0%[27.3 µM]	.	.	.
C#CCNC(=O)c1nc(-c2ccc(Cl)cc2Cl)c2ccccn12	.	-12.2%	?	?	.
COc1cc(-c2nccc3c(=O)cc(N(C)c4ccccc4)oc23)ccn1	2.0%[70.6 µM]	2.6%[88.5 µM]	10µM*	?	i
CN1CCC(Cc2ccc(C(=O)NCC3CCCCC3)cc2)CC1	-6.7%	-3.9%	39.8µM*	?	?
CC(C)C[C@@H]1N[C@H](C(=O)N2CCOCC2)Cc2cn(Cc3cccnc3)c3cccc1c23	-11.6%[70.6 µM]	-12.3%[88.5 µM]	-15.3%[138 µM]	-26.4%[172 µM]	i
C=CCN1C[C@H]2COc3ccccc3[C@H]2N(C(=O)OCC)CCC1=O	.	.	?	-20.8%	.
CCOC(=O)c1ccc(NC2CCCCC2)c(N)c1	.	3.55µM*	.	.	.
NC(=O)c1ccc(NC(=O)c2cc3n(n2)CC(c2ccc(Br)cc2)OC3)cc1 (stereo not given)	?	i	?	35.5µM*	i
Cc1ccc(-c2nnc(C3CN(C(=O)c4cnc(C)cn4)CC34CCOCC4)o2)cc1 (stereo not given)	-2.5%	i	i	-1.4%	i
COc1cc2c(cc1OC)C(C[C@H]1CN(S(=O)(=O)c3ccc(Cl)cc3)CC[C@H]1CC(=O)O)=NCC2	-2.1%	?	-23.8%	-11.8%	i
COC(=O)c1ccc2nc(C[C@@H]3C[C@@H](C(C)C)[C@H](CNCc4ccccc4F)C=C3C)[nH]c2c1	3.9%	4.6%	22.4µM*	?	i
O=C(NCc1cccc(F)c1)C1CCCN(Cc2cccc(-c3ccc(F)cc3F)c2)C1 (stereo not given)	.	-1.0%	35.5µM*	44.7µM*	.
O=C(c1nnc(COc2ccc(F)c(F)c2)n1-c1ccccc1)N1CCC[C@@H]1C(c1ccccc1)c1ccccc1	-6.3%	-3.4%	4.47µM*	?	i
Cc1ccc(CNC(=O)c2cc3n(n2)CC(c2ccc(Cl)cc2)OC3)cc1 (stereo not given)	?	-1.0%	?	?	i
CC#CCn1cc2c3c(cccc31)[C@H](CC(C)C)N[C@H](C(=O)NCc1ccc(OC)cc1)C2	-0.1%	3.5%	?	?	i
CC(C)NC(=O)N1CCC2(CC1)CC(c1cccc(C(F)(F)F)c1)=NO2	.	.	-11.0%	?	.
SMILES	NPR1 antag	GPT2 inh	3T3 cytotox	HEK cytotox	Luciferase inh
CCc1cc(=O)n(CC(=O)Nc2cc(OC)c(OC)c(OC)c2)c(-c2ccccc2)n1	?	-7.0%	?	44.7µM*	i
COc1ccc(C)cc1NC(=O)CN1C(=O)NC2(CCC(C(C)(C)C)CC2)C1=O (stereo not given)	-23.6%	-5.8%	?	?	i
CN1CCC(N2CCC[C@@H](O)[C@H](NC(=O)c3ccc(OCc4ccccc4)cc3)C2)CC1	6.7%	1.6%	?	79.4µM*	i
O=C1NCc2ccccc2CC12CCN(Cc1cccc(C(F)(F)F)c1)C2 (stereo not given)	.	i	?	39.8µM*	.
COc1ccccc1-c1cccc(COc2ccc3c(cnn3CC[S+](C)(=O)[O-])c2)c1	?	-12.2%[88.5 µM]	?	?	?
O=c1cc(-c2ccccn2)oc2c(Nc3cccnc3)nccc12	3.8%[70.6 µM]	i	11.2µM*	?	i
CC1=C[C@@H](CN2CCC(O)CC2)[C@H](C(C)C)C[C@H]1Cc1nnc(-c2ccc([N+](=O)[O-])cc2)o1	-2.0%	3.9%	?	?	i
COc1cccc(C(=O)NCCC2CCN(C(=O)Nc3cccc(F)c3)CC2)c1	0.4%	-17.4%	?	-23.1%	i
CC1(c2ccccc2)N(Cc2ccccc2)C(=O)OC12CCN(c1cccnc1)CC2 (stereo not given)	-1.5%[70.6 µM]	-8.6%[88.5 µM]	89.1µM*	70.8µM*	i
COc1ccc(-c2cc(C[C@H]3CNCC[C@H]3CC(=O)N(C)Cc3ccccc3)no2)cc1	-22.5%[70.6 µM]	1.0%[88.5 µM]	35.5µM*	31.6µM*	i
COc1ccc(C(=O)N2CCCC2C(=O)N2CCC(c3ccccc3)CC2)cc1 (stereo not given)	.	i	-9.2%	-24.3%	.
Cc1ccc(CC(=O)N2CCC(c3n[nH]c(=O)n3-c3ccccc3)CC2)cc1	0.0%	4.4%	35.5µM*	-6.6%	i
O=C(CNC(=O)c1ccc(-c2cnc3ccccc3c2)cc1)NCCCc1ccccc1	.	i	-35.5%	?	.
Cc1ccc(CCNC(=O)C2CCN(c3cc(C(F)(F)F)nc(C)n3)CC2)cc1	-23.0%	-6.3%	-29.0%	?	i
Cc1noc(C)c1[S+](=O)([O-])N1CCCC(C(=O)N2CCC(c3nc4ccncc4[nH]3)CC2)C1 (stereo not given)	.	?	-23.8%	-15.5%	.
Cc1cc(C)c(C)c(S(=O)(=O)NC2CCN(c3ccc(=O)n(CC4CC4)n3)CC2)c1C	?	i	?	31.6µM*	i
O=C(NCCCc1ccccc1)c1n[nH]c2c1CN(C(=O)c1ccc(F)cc1F)CC2	2.3%	-7.2%	?	79.4µM*	i
CC1=C[C@@H](CNC(=O)c2cccnc2)[C@H](C(C)C)C[C@H]1Cc1nc2ccc(F)cc2[nH]1	-4.3%[70.6 µM]	i	?	?	i
CN1CC(=O)N(C2CCCNCC2)Cc2c(NCc3ccccn3)ncnc21 (stereo not given)	.	2.1%	-18.5%	-19.7%	.
CC(=O)Nc1ccc(S(=O)(=O)N[C@H]2C[C@@H](c3nc(-c4ccccc4)no3)N(C)C2)cc1	?	i	?	39.8µM*	?
CCN(Cc1ccncc1)C(=O)c1cc(CN2CCC(Cc3ccccc3)CC2)on1	?	i	?	?	i
